The source of these data is PubChem BioAssay (NCI).

Compounds without any hit were thinned out: in the full panel of roughly 83,000, 20% have a hit.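 Interpretation: 100, growth as untreated; towards 0, rising growth inhibition; 0, no net growth; 0 to -100, cell death. Compounds scoring below 10 were considered active.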 Unmarked numbers belong to inactive results. The source made the active and inactive calls.

Common to all, as to assay: NCI-60 one-dose screen, 48 h (100 = growth as untreated, 0 = no growth, -100 = all killed)
Details in all cases: 10 µM unless noted

Experiment [1] concerns HCT-15 colon.
Experiment [2] concerns HT29 colon.
The subject of experiment [3] is SNB-75 CNS.
The subject of experiment [4] is SNB-19 CNS.
For experiment [5], the system named is U251 CNS.
Experiment [6] has as its system PC-3 prostate.
For experiment [7], the system named is SK-MEL-5 melanoma.
Experiment [8] has as its system UACC-62 melanoma.
Experiment [9] deals with LOX IMVI melanoma.
For experiment [10], the system named is SK-MEL-28 melanoma.
For experiment [11], the system named is SK-MEL-2 melanoma.
Experiment [12] concerns EKVX NSCLC.
Experiment [13] relates to SN12C renal.
Experiment [14] deals with UO-31 renal.
The subject of experiment [15] is ACHN renal.
In experiment [16] the test system is CAKI-1 renal.
For experiment [17], the system named is A498 renal.
Experiment [18] deals with CCRF-CEM leukemia.
Experiment [19] relates to MOLT-4 leukemia.
The test system of experiment [20] is TK-10 renal.

As for `O=C1Nc2c(ccc(Cl)c2Cl)/C1=C/c1ccc([N+](=O)[O-])cc1`, the growth in experiment [1] is 89.4%; in experiment [2], 99.2%; in experiment [3], 95.9%; in [4], 81.3%; in experiment [5] it was 92.3%; in experiment [6] it was 95.3%. Moreover, the growth in experiment [7] is 99.6%; in [8] it was 102%; in experiment [9], 89.5%; in experiment [10], 111%; in experiment [11], 99.1%; in [12] it was 84.3%. The growth was 126% in experiment [13]; 79.7% in experiment [14]; 87.8% in [15]; 59.6% in experiment [16]; 99.4% in [17]; 2.94% (active) in [18]. The growth in experiment [19] is 96.3%.

As to `CNC(=O)c1c(NC(=O)c2ccc(C(C)C)cc2)sc2c(CN(C)C)c(O)ccc12`, the growth in experiment [1] was 14.2%; in [2], 87.1%; in [3], 98.1%; in [4], 103%; in experiment [5], 81.7%; in experiment [6], 79.4%. In addition, the growth in experiment [7] was 96%; in experiment [8] it was 99.9%; in experiment [9] it was 57.3%; in [10], 94.5%; in experiment [11], 90.2%; in [12], 90.2%. The growth is 99.4% in [13]; 64.5% in [14]; 66.6% in [15]; 85.1% in experiment [16]; 58.9% in [17]; 56.7% in experiment [18]. The growth in [19] is 72.4%.

As to `C#Cc1cccc(NC(=O)Nc2cccc(N=C=S)c2)c1`, the growth in experiment [1] is 105% [8.25 µM]; in [2], 113% [8.25 µM]; in experiment [3] it was 89.3% [8.25 µM]; in experiment [4], 96.6% [8.25 µM]; in experiment [5] it was 96.9% [8.25 µM]; in experiment [6] it was 94.6% [8.25 µM]. Besides, the growth in experiment [7] was 95.7% [8.25 µM]; in experiment [8], 89.4% [8.25 µM]; in [9], 102% [8.25 µM]; in experiment [10] it was 103% [8.25 µM]; in [11], 109% [8.25 µM]; in [12] it was 99.7% [8.25 µM]. Moreover, the growth is 97.6% [8.25 µM] in experiment [13]; 87.7% [8.25 µM] in experiment [14]; 103% [8.25 µM] in experiment [15]; 94.7% [8.25 µM] in experiment [16]; 85% [8.25 µM] in [17]; 96.1% [8.25 µM] in experiment [18]. Further, the growth in [19] was 97.8% [8.25 µM].

Consider `N#Cc1c(NC(=O)c2cccc(Br)c2)sc2c1CCCC2`, for which the growth in experiment [1] is 45.8%; in experiment [2], 59.5%; in [3] it was 84.4%; in experiment [4] it was 81.1%; in experiment [5], 88.2%; in experiment [6] it was 90.9%. Also, the growth in experiment [7] is 89.8%; in [8] it was 71.7%; in [9], 80%; in experiment [10], 86.3%; in experiment [11] it was 91.9%; in [12], 92.3%. The growth in experiment [13] was 83.9%; in experiment [14], 82.3%; in experiment [15], 75.6%; in [16], 73%; in experiment [18] it was 63.5%; in [19] it was 52.3%.

For the compound `O=C(Nc1nc2ccc(S(=O)(=O)Nc3ccc(C4(C(F)(F)F)CC4)cc3)cc2[nH]1)c1cnccn1`, the growth in [1] was 29.5%; in experiment [2] it was 15.6%; in [3] it was -27.1% (active); in [4] it was 40.3%; in experiment [5] it was 38%; in experiment [6] it was 27.7%. Moreover, the growth in experiment [7] was 26.1%; in experiment [8] it was 40%; in [9], 38.3%; in experiment [10], 57.2%; in [11], 56.3%; in [12], 65.3%. Besides, the growth in [13] was 44.9%; in experiment [14], 40.3%; in [15], 43.5%; in experiment [16], 28.6%; in experiment [18], 19.9%; in [19], 38.7%.

Regarding `COc1ccc(/C=C(/c2ccccc2)[N+](=O)[O-])cc1`, the growth is -35% (active) in experiment [1]; -26.7% (active) in experiment [2]; -85.5% (active) in experiment [3]; -19% (active) in experiment [4]; -95.4% (active) in experiment [5]; -56.7% (active) in experiment [6]. The growth in experiment [7] is -91.5% (active); in [8], -17.6% (active); in [9], -89.6% (active); in [10] it was -17.7% (active); in [11], -49.7% (active); in [12] it was -29.6% (active). In addition, the growth was -38.4% (active) in [13]; -100% (active) in [14]; -97.4% (active) in [15]; -88.3% (active) in experiment [16]; 10% in [17]; -15.5% (active) in experiment [19].

In the case of `COc1ccc(C(=O)c2cc3c(N)c(C(=O)Nc4ccc(Br)cc4)sc3nc2C)cc1`, the growth in experiment [1] was 69.3%; in experiment [2], 74.9%; in [3] it was -0.922% (active); in experiment [4], 56.6%; in experiment [5] it was 58.7%; in [6], 74.2%. The growth in experiment [7] was 81.5%; in [8], 73.4%; in experiment [9], 84.5%; in [10], 86.4%; in experiment [11] it was 74.4%; in experiment [12], 83.1%. Besides, the growth was 84.4% in [13]; 72.3% in experiment [14]; 65.5% in experiment [15]; 62.5% in experiment [16]; 83.9% in experiment [17]; 88.5% in [18]. For the same compound, the growth in experiment [19] was 91.2%.

In the case of `C/C(=C(/c1ccccc1)c1ccc(OCC(O)CNCCN2CCOCC2)cc1)c1ccccc1` (centres undefined), the growth was 4.47% (active) in [1]; 3.2% (active) in experiment [2]; 65.8% in experiment [3]; 91.2% in experiment [4]; 32.6% in experiment [5]; 65.4% in experiment [6]. For the same compound, the growth is 29% in experiment [7]; 62.8% in experiment [8]; 18.7% in experiment [9]; -86.2% (active) in experiment [10]; 94.9% in experiment [11]; 82.8% in [12]. Moreover, the growth in experiment [14] is 69.2%; in experiment [20], 73.5%; in experiment [15], 81.4%; in experiment [16] it was 67.9%; in experiment [17], 79.9%; in experiment [18] it was 56.5%. In [19], the growth is 41%.
